Rows were chosen to be rich in hits. Some 3.5% of all compounds tested hit in one or more screens of this group.
MITF inh = inhibitors of human MITF; 650,000 compounds, 0.91% hits; AlphaScreen MITF homodimerization, bead proximity signal; inhibition, % at 2.6 µM; AID 1259374; O75030; in the data active means inhibition above about 50%;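 further: 0% = vehicle wells with protein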
GPR151 ag = activators of human GPR151 | AID 1508602 | 650,000 compounds, 1% hits | activation, % at 11.2 µM | Q8TDV0 | PathHunter beta-arrestin GPR151 cells, luminescence; in the data active means activation above about 4.9%;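 further: 0% = median of compound wells and 100% = cells with positive control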
TEAD-YAP inh = TEAD-YAP interaction inhibition; HEK-TIYL cells, TEAD-Gal4/YAP UAS-luciferase luminescence; inhibition, % at 9.12 µM; 640,000 compounds, 1.4% hits; AID 1259422; in the data active means inhibition above about 32%;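 further: 0% = median of test compound wells and 100% = reference inhibitor wells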
FBW7 act = activators of human E3 ligase FBW7 | normalized activity (activation), % at 26.1 µM | 650,000 compounds, 0.13% hits | AlphaScreen FBW7–phospho-cyclin E peptide binding, activator screen; in the data active means normalized activity above about 1.9%;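 further: purified mutant Fbw7 with reduced substrate affinity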
GPR151 confirm = human GPR151 activation, confirmation screen; AID 1508609; 6,700 tested, under 10 active; shares compounds with GPR151 ag; GPR151 PathHunter beta-arrestin cells, luminescence, 90 min; % of EA-reagent control over plate median; activation, % at 11.2 µM;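 active means mean percent activation across replicates above the confirmation screen cutoff of 4.91%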
GPR119 counter = GPR119 activation, counter-screen for GPR151 activators | 6,700 compounds, 0.3% hits | GPR119 PathHunter beta-arrestin cells, luminescence, 90 min; 0 = compound-well median, 100 = enzyme-acceptor control | shares compounds with GPR151 ag | activation, % at 11.2 µM;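 active means mean percent activation in the counterscreen above 29.09%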;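 further: counterscreen on off-target GPR119 to flag nonselective hits from the GPR151 activator screen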
Target sequence (Q8TDV5 whole entry, looked up): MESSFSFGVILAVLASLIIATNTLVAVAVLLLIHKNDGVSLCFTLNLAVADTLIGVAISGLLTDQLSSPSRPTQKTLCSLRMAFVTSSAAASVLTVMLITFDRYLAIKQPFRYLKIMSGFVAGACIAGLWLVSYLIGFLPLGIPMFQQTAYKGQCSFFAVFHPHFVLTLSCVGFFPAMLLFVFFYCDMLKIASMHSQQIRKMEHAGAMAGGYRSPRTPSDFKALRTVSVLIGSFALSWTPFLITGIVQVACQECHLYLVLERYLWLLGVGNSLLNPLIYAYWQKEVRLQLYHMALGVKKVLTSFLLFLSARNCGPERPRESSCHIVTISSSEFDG
An asterisk follows results filed as active; nt = no result given.

SMILES	MITF inh	GPR151 ag	TEAD-YAP inh	FBW7 act	GPR151 confirm	GPR119 counter
CCCCCCC1(C)N=C(c2ccc(CC)cc2)CC(c2cc(Br)ccc2O)N1 (stereo unspecified)	6.4	-0.1	-1.2	0.1	nt	nt
CC(C)(COC(=O)c1cccc2ccccc12)N=C1NS(=O)(=O)c2ccccc21	-7.8	6.1*	-1.2	-0.2	0.8	12.5
O=C(Cc1ccc(F)cc1)Nc1ccc(-n2ncc3ccc(-c4nn[nH]n4)cc32)cc1	2.7	5.0*	-6.9	-0.6	-0.1	4.2
O=C(Nc1nc(CCN2C(=O)c3ccccc3C2=O)cs1)c1ccc([N+](=O)[O-])cc1	0.4	2.7	0.3	0.1	nt	nt
C=CCn1c(C)cc(C(=O)COC(=O)CNC(=O)c2ccc(OCC)c(OCC)c2)c1C	5.2	9.6*	-1.0	-0.1	0.5	2.4
O=C(Nc1onc2c1CCC2)c1ccc2ccccc2c1	-8.9	0.0	-25.9	0.0	nt	nt
CSc1ccc(C(=O)N2CCC[C@@H]3CN(Cc4ccccn4)CC[C@@H]32)cc1	7.0	3.5	4.8	-0.7	nt	nt
CCCOc1ccc([N+](=O)[O-])cc1C=C1C(=O)NC(=S)NC1=O	-0.2	5.1*	5.7	-0.2	-0.1	-3.5
CC1(c2ccc3c(c2)OCCO3)NC(=O)N(Cc2cc(=O)oc3cc4c(cc23)CCC4)C1=O (stereo unspecified)	4.2	6.7*	0.0	-0.1	-0.4	0.3
Cc1cccc(CN2C(=O)C3CCCN3c3ccc(C#N)cc32)c1 (stereo unspecified)	0.5	9.4*	-5.5	0.0	-0.4	-6.8
CCOC(=O)c1ccc(NC(=O)/C(=C\c2ccc([N+](=O)[O-])cc2)NC(=O)c2ccco2)cc1	1.9	6.2*	2.0	-0.3	0.5	5.5
Cc1csc(NC(=O)/C=C/c2cccc(Cl)c2)n1	4.2	5.0*	-34.6	0.0	-0.4	-12.5
CCCn1c(=O)c2c(nc3n(-c4ccc(C(=O)OCC)cc4)c(C)cn23)n(C)c1=O	8.5	0.0	-3.8	-0.5	nt	nt
Cc1ccc(C(=O)COC(=O)CCC(=O)Nc2ccc(Br)cc2)cc1[N+](=O)[O-]	1.8	1.4	3.9	0.0	nt	nt
COc1ccc2oc(=Nc3cc(C(F)(F)F)ccc3N3CCCCC3)c(C(N)=O)cc2c1	9.8	-0.3	-3.0	0.5	nt	nt
Cc1ccc(CNc2nc(CN(C)C3CCOC3)nc3ccccc23)cc1 (stereo unspecified)	9.7	-0.7	11.3	-0.3	nt	nt
O=C(Nc1ccc(Cl)cc1)/C(=C/c1cccc([N+](=O)[O-])c1)NC(=O)C1CCCCC1	-1.3	6.2*	6.2	-0.1	-1.0	-2.5
O=C(c1c(F)cccc1Cl)N(c1ccc(F)cc1)C1C=CS(=O)(=O)C1 (stereo unspecified)	1.0	7.2*	5.4	0.0	-0.1	6.2
Cc1cc(Br)ccc1NC(=O)c1ccc(C#N)cc1F	-14.5	13.3*	-6.3	-0.2	-0.6	5.5
Cc1ccc(CS(=O)(=O)CCC(=O)NCCN(C)Cc2ccccc2)cc1	13.6	7.7*	-3.0	0.2	0.4	-0.8
O=C(c1ccccc1F)N1CCN(CC2CC3C=CC2C3)CC1 (stereo unspecified)	39.4	0.0	5.0	-0.1	nt	nt
COc1ccccc1C(=O)Nc1ccnn1C1CCN(Cc2cccc(F)c2)CC1	-10.3	6.6*	13.8	0.0	0.2	-5.7
Cc1cc(CN(C)C(=O)CC2(c3ccccc3C)CC(=O)N(Cc3cccnc3)C2=O)n[nH]1 (stereo unspecified)	-4.8	1.4	-9.3	-0.1	nt	nt
CN(Cc1ccccc1)C1(O)C(=O)Nc2ccc([N+](=O)[O-])cc21 (stereo unspecified)	-3.7	12.2*	5.0	0.0	-0.6	10.1
N#Cc1sc2ncc3c(c2c1N)CCCC3	4.2	9.7*	-6.0	0.2	0.2	13.4
SMILES	MITF inh	GPR151 ag	TEAD-YAP inh	FBW7 act	GPR151 confirm	GPR119 counter
O=C(CCCC(=O)N/N=C/c1cccc([N+](=O)[O-])c1)N/N=C/c1cccc([N+](=O)[O-])c1	-8.4	14.1*	6.1	0.1	0.6	2.3
COc1ccc(C(=O)NC(c2ccccc2OC)c2cc(Cl)c3cccnc3c2O)cc1 (stereo unspecified)	5.4	0.1	16.5	-0.2	nt	nt
O=C(Cn1c(-c2ccccn2)nc2ccccc21)N1CCCCC1	0.7	-2.5	1.6	0.9	nt	nt
CCCOc1ccc(C(=O)Nc2sc3c(c2C(=O)OCC)CCCC3)cc1	9.1	7.4*	-1.6	0.6	-0.4	7.7
Cc1cccc(-n2ncc3c(=O)n(CC(=O)N4CC(C)OC(C)C4)cnc32)c1C (stereo unspecified)	-6.8	0.1	-3.3	-0.1	nt	nt
O=C(Nc1ccccc1)c1ccc(Cl)c(S(=O)(=O)NCc2ccccc2)c1	-1.9	8.2*	13.1	0.0	-1.0	-12.6
Nc1ccccc1SC1=CS(=O)(=O)c2ccccc21	5.7	-0.3	-4.9	0.2	nt	nt
NC(=O)c1ccc(-c2nc(Nc3ccc(Oc4ccccc4)cc3)c3ncn(-c4ccsc4)c3n2)cc1	15.4	0.2	5.0	0.3	nt	nt
CN(C)CC(C)(O)c1ccc2c(c1)CN(Cc1ccc3c(c1)OCCO3)CCO2 (stereo unspecified)	-3.1	4.9*	-0.9	0.0	0.6	18.2
CCN1C(=O)NC2NC(=O)NC21 (stereo unspecified)	19.4	-0.9	-8.0	0.7	nt	nt
CC1CC(C)CN(c2ccc(N3C(=O)CC(C)C3=O)cc2[N+](=O)[O-])C1 (stereo unspecified)	5.0	6.5*	1.1	0.0	0.5	0.8
COc1ccc(CCNc2cc(N3CCCC3CO)ncn2)cc1 (stereo unspecified)	4.1	13.8*	-48.7	0.8	-0.4	-8.7
Cc1ccc2occ(C(=O)c3ccccc3Cl)c(=O)c2c1	10.4	7.7*	11.0	-0.1	0.7	-5.7
Cc1c(C(=O)N2CCCCCC2)oc2ccc3c(c12)C(=O)CC(C)(C)O3	4.6	-0.3	3.1	0.0	nt	nt
Clc1ccc(C(Cn2ccnc2)OCc2c(Cl)cccc2Cl)c(Cl)c1 (stereo unspecified)	-7.1	10.2*	nt	0.0	1.6	-4.7
O=C(N/N=C\c1cccc([N+](=O)[O-])c1)c1ccc(O)cc1	-24.1	-0.6	1.9	-0.1	nt	nt
C=CCOc1ccc(/C(O)=C2/C(=O)C(=O)N(Cc3cccnc3)C2c2ccc(OC)c(OC)c2)cc1C (stereo unspecified)	1.7	0.1	2.3	0.4	nt	nt
COc1cc(C(=O)O/N=C(\N)c2ccc(Br)cc2)cc(OC)c1OC	12.9	6.6*	-0.1	0.3	-0.3	-9.8
COc1cccc(C(=O)Nc2cc(=O)n(C)c(=O)n2C)c1	8.1	10.2*	12.7	0.5	0.3	-8.2
Cc1cccc(C)c1N(C)C(=O)[C@@H]1[C@H]2C[C@H]3[C@@H]1C(=O)O[C@H]3C2	0.7	0.7	-1.3	-0.1	nt	nt
COC(=O)C1=CN(C23CC4CC(CC(C4)C2)C3)C=C(C(=O)OC)C1c1ccc(Cl)c(Cl)c1	14.7	0.1	-2.2	0.5	nt	nt
O=C(Nc1ccc2c(c1)CN(C1CSCCSC1)CC2)c1ccncc1	-11.2	5.3*	-27.3	0.1	0.3	7.0
CCCCOc1ccc(C(=O)Nc2sc3c(c2C(=O)OCC)CCC3)cc1	-7.4	0.2	-5.9	0.0	nt	nt
CCC(C)C(=O)N1CCC(n2nccc2NC(=O)Nc2cccc(F)c2)CC1 (stereo unspecified)	13.0	6.6*	-24.4	0.1	-0.4	-9.6

Screening results: PubChem BioAssay, The Scripps Research Institute Molecular Screening Center
